In experiment [1] the target is Cytochrome P450 2D6 (Homo sapiens) (UniProt P10635). The experiment in a line: Cytochrome P450 family 2 subfamily D member 6 (CYP2D6) small molecule antagonists: luciferase biochemical (cell-free) qHTS assay (AID 1645840). Note: nearly all actives have a fitted effect of over 55% in size. Note: potency is the fitted concentration of half-maximal effect. In outline:
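P450-Glo luminescent screen: recombinant CYP2D6 enzyme–proluciferin substrate mix preincubated with compound 10 min at room temperature, then NADPH regeneration added for 1 h at room temperature. Detection reagent added for 20 min; luciferin light read as relative luminescence units.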
Background: In qHTS, concentration-response curves come from the screen itself.

Experiment [2] concerns the target Cytochrome P450 2C9 (Homo sapiens) (UniProt P11712). The experiment in a line: Cytochrome P450 family 2 subfamily C member 9 (CYP2C9) small molecule antagonists: luciferase biochemical (cell-free) qHTS assay (AID 1645842). Note: nearly all actives have a fitted effect of over 55% in size. Note: potency is the fitted concentration of half-maximal effect. In outline:
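Luminescence, after 20 min with luciferin detection reagent, reflected CYP2C9 turnover during a 1 h NADPH-driven reaction at 37C. Enzyme-substrate mix contained 0.4% bovine serum albumin and was preincubated with compound 10 min at room temperature.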

The target of experiment [3] is Rap guanine nucleotide exchange factor 3 (Homo sapiens) (UniProt O95398). The experiment in a line: Confirmatory qHTS for antagonist of cAMP-regulated guanine nucleotide exchange factor 3 (EPAC1) (AID 1645880; active = well fitted curve in the direction sought with a large enough effect; an effect the other way counts as inactive or inconclusive; note: nearly all actives have a fitted effect of over 55% in size; note: potency is the fitted concentration of half-maximal effect). In outline: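 Nucleotide exchange uses 100 nM EPAC1, 250 nM RAP1B-BODIPY-GDP and 50 uM GDP, with compounds in a concentration-titration series. After 5 min at room temperature, fluorescence (480 nm ex/540 nm em) is read every 5 min for 30 min. Data are normalized to control ATA and DMSO.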
Chain of Rap guanine nucleotide exchange factor 3 (Homo sapiens) (O95398 whole entry, looked up): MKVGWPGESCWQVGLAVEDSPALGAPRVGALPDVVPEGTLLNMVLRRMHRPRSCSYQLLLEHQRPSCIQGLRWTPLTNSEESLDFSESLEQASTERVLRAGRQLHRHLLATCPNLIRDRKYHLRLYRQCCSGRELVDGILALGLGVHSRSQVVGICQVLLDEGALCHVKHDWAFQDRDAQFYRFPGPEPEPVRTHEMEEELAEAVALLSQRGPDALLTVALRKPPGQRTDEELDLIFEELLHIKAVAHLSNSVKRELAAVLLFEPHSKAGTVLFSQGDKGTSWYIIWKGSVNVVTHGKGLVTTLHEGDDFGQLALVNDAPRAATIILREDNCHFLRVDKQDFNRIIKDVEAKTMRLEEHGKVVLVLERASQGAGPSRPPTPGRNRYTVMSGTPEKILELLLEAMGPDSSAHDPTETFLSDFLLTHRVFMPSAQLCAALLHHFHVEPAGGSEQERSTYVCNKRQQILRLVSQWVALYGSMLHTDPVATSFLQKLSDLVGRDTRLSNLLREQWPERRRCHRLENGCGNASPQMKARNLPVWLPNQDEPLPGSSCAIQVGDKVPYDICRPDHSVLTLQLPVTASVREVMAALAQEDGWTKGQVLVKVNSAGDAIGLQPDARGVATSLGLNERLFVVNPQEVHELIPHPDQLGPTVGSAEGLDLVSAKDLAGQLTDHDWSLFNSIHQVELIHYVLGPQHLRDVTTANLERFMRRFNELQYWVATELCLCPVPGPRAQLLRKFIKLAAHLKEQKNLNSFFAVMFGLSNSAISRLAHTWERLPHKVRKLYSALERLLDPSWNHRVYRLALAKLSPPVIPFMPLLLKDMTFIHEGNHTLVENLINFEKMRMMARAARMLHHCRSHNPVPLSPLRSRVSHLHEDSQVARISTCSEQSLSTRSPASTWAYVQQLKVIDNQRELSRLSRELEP

Experiment [4] shares this target. The experiment in a line: Confirmatory qHTS for agonist of cAMP-regulated guanine nucleotide exchange factor 3 (EPAC1) (AID 1645881; active = well fitted curve in the direction sought with a large enough effect; an effect the other way counts as inactive or inconclusive; note: nearly all actives have a fitted effect of over 75% in size; note: potency is the fitted concentration of half-maximal effect).
In experiment [5] the target is Rap guanine nucleotide exchange factor 4 (Homo sapiens) (UniProt Q8WZA2). The experiment in a line: Confirmatory qHTS for agonist of cAMP-regulated guanine nucleotide exchange factor 4 (EPAC2) (AID 1645884; active = well fitted curve in the direction sought with a large enough effect; an effect the other way counts as inactive or inconclusive;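 note: nucleotide exchange releases bodipy-GDP from Rap1 and this lowers its fluorescence; % is set by controls: 0 for no effect and ±100 for the full control effect; nearly all actives have a fitted effect of over 65% in size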).
Chain of Rap guanine nucleotide exchange factor 4 (Homo sapiens) (Q8WZA2 whole entry, looked up): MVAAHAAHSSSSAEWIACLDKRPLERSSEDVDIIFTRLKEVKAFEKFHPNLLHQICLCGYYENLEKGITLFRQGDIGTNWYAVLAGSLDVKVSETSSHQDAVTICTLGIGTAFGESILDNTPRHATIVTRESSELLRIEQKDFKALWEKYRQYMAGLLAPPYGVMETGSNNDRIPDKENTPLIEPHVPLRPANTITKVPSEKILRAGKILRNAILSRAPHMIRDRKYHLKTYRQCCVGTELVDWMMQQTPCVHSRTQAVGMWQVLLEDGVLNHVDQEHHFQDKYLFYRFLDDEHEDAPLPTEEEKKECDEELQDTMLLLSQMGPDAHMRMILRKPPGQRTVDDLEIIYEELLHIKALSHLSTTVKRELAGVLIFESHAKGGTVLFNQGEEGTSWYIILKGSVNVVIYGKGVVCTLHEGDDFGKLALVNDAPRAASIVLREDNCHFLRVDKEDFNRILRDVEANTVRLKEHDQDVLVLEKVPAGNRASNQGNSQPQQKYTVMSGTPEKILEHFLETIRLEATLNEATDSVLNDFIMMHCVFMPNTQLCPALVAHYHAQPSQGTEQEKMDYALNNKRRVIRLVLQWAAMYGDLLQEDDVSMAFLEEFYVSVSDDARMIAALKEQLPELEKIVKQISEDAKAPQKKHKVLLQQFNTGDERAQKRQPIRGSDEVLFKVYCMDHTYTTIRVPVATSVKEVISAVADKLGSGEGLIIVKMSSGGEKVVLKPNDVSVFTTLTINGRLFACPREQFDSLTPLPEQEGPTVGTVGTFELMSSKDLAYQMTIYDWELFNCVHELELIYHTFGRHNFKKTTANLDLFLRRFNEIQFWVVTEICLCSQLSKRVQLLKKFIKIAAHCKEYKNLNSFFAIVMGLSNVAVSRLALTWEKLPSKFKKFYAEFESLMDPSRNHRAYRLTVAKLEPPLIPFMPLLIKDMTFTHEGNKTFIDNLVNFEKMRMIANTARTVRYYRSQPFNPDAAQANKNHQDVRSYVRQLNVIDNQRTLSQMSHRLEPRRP
Experiment [6] has the same target. The experiment in a line: Confirmatory qHTS for antagonist of cAMP-regulated guanine nucleotide exchange factor 4 (EPAC2) (AID 1645885; active = well fitted curve in the direction sought with a large enough effect; an effect the other way counts as inactive or inconclusive; note: nearly all actives have a fitted effect of over 25% in size; note: potency is the fitted concentration of half-maximal effect).
For experiment [7], the target named is Glutathione peroxidase 1 (Homo sapiens) (UniProt P07203). Briefly: Primary qHTS Assay for Inhibitors of Recombinant Selenoprotein Glutathione Peroxidase 1 (GPX1) (AID 1845191; active = well fitted curve in the direction sought with a large enough effect; an effect the other way counts as inactive or inconclusive; note: nearly all actives have a fitted effect of over 65% in size). In outline: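 GR-coupled assay: compounds preincubated 30 min at room temperature with GPX1, then reaction started with CHP; final 10 nM GPX1, 1 mM GSH, 0.5 mM CHP, 0.5 mM NADPH, 100 nM GR, 0.01% BSA, pH 7.5 Tris buffer. NADPH fluorescence (340/450 nm) read at 0 and 15 min.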
Chain of Glutathione peroxidase 1 (Homo sapiens) (P07203 whole entry, looked up): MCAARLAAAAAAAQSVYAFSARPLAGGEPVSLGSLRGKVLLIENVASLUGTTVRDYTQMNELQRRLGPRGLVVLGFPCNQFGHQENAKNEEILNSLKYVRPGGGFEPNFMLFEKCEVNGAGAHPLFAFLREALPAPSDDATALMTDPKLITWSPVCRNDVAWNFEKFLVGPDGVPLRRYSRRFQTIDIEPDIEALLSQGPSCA

Experiment [8] is described as follows: qHTS for Inhibitors of the vitamin D receptor (VDR): Hit Validation using a Texas Red Assay (AID 602201; active = well fitted curve in the direction sought with a large enough effect; an effect the other way counts as inactive or inconclusive; note: potency is the fitted concentration of half-maximal effect). As to conditions: VDR coregulator binding, Texas Red fluorescence polarization; agonist-bound VDR ligand-binding domain. In short, it runs like this: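 Fluorescence polarization with 1.5 uM VDR-LBD, LG19078 and 7 nM Texas Red (final). After 2 hours at ambient temperature, read at Ex 595 nm/Em 615 nm.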

For experiment [9], the target named is Rap guanine nucleotide exchange factor 3 (Homo sapiens) (UniProt O95398). Briefly: Counterscreen qHTS for agonist of cAMP-regulated guanine nucleotide exchange factor 3 (EPAC1) (AID 1645889; active = well fitted curve in the direction sought with a large enough effect; an effect the other way counts as inactive or inconclusive; note: nearly all actives have a fitted effect of over 40% in size; note: potency is the fitted concentration of half-maximal effect). In outline: (§1)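 Rap1B–BODIPY-GDP (250 nM) with 50 uM GDP; compounds pin-transferred to 9.74 nM–152 uM final (activator) or from 7.32 nM upwards (inhibitor). Fluorescence Ex/Em 480/540 nm read at 5 and 30 min, then after adding cAMP or buffer, at room temperature.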
(In general: A counterscreen serves to expose hits that act by an unwanted route or on another target.)

Experiment [10] deals with N-terminal Xaa-Pro-Lys N-methyltransferase 1 (Homo sapiens) (UniProt Q9BV86). Briefly: Confirmatory qHTS for Inhibitors of N-terminal methyltransferase 1 (NTMT1): MTaseGlo Assay (AID 1645874; active = well fitted curve in the direction sought with a large enough effect; an effect the other way counts as inactive or inconclusive; note: potency is the fitted concentration of half-maximal effect; nearly all actives have a fitted effect of over 65% in size). In short, it runs like this:
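NTMT1 (125 nM) preincubated 15 min with compound and 100 uM SAM, then 1 uM SPKRIA peptide added for 30 min at room temperature. SAH detected by MTase-Glo luminescence; normalized to no-enzyme and DMSO controls, fitted to 4-parameter Hill.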

In experiment [11] the target is Rap guanine nucleotide exchange factor 3 (Homo sapiens) (UniProt O95398). The experiment in a line: Counterscreen qHTS for antagonist of cAMP-regulated guanine nucleotide exchange factor 3 (EPAC1) (AID 1645888; active = well fitted curve in the direction sought with a large enough effect; an effect the other way counts as inactive or inconclusive;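 note: fluorescence loss as bound BODIPY-GDP is released from Rap1B; % of control where 0% means no effect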). In outline: as §1
Experiment [12] deals with Phospholipid hydroperoxide glutathione peroxidase GPX4 (Homo sapiens) (UniProt P36969). The experiment in a line: Primary qHTS Assay for Inhibitors of Recombinant Selenoprotein Glutathione Peroxidase 4 (GPX4) (AID 1845192; active = well fitted curve in the direction sought with a large enough effect; an effect the other way counts as inactive or inconclusive; note: nearly all actives have a fitted effect of over 65% in size). In short, it runs like this:
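GR-coupled assay: recombinant GPX4 preincubated 30 min with compound at room temperature; final 200 nM GPX4, 1 mM GSH, 0.5 mM cumene hydroperoxide, 0.5 mM NADPH, 100 nM GR, 0.01% BSA, pH 7.5 Tris. NADPH fluorescence (340/450 nm) read at 0 and 15 min.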

Experiment [13] concerns the target Cytochrome P450 3A4 (Homo sapiens) (UniProt P08684). Briefly: Cytochrome P450 family 3 subfamily A member 4 (CYP3A4) small molecule antagonists: luciferase qHTS assay (AID 1645841). Note: potency is the fitted concentration of half-maximal effect; nearly all actives have a fitted effect of over 45% in size. In short, it runs like this:
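P450-Glo CYP3A4 enzyme with proluciferin substrate preincubated 10 min with compound at room temperature, then NADPH regeneration 1 h. Luciferin detection reagent added for 20 min; luminescence recorded. Ketoconazole positive control.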

The nature of experiment [14]: qHTS drug screen for cell cycle checkpoint inhibitors in PARPi-resistant BRCA-mutant ovarian cancer cell lines. (AID 1963452; calls by dose curve). As to conditions: PEO1/OlaR viability, CellTiter-Glo luminescence, 96 h, stronger effect = lower value. In short, it runs like this:
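PEO1, PEO4 and PEO1/OlaR ovarian cancer cells, 600 per well, exposed 96 h at 37C to a dilution series. Viability read by CellTiter-Glo luminescence, normalized to DMSO and empty wells; activity summarized as Z-AUC.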

For experiment [15], the target named is Tumor susceptibility gene 101 protein (Homo sapiens) (UniProt Q99816). Briefly: qHTS Assay for Iinhibitors of HIV-1 Budding by Blocking the Interaction of PTAP/TSG101: Hit Validation (AID 651600; active = well fitted curve in the direction sought with a large enough effect; an effect the other way counts as inactive or inconclusive; note: % is set by controls: 0 for no effect and ±100 for the full control effect; nearly all actives have a fitted effect of over 70% in size). In short, it runs like this: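 Fluorescence polarization binding assay: Tsg101 binding domain (10 uM final) pre-dispensed with compounds, then FITC-labeled PTAP-motif peptide (50 nM final) added; 20 min at r.t. in HEPES pH 7.5 buffer with NaCl, Tween 20, EDTA, TCEP.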
Chain of Tumor susceptibility gene 101 protein (Homo sapiens) (Q99816 whole entry, looked up, the tested form may be a part): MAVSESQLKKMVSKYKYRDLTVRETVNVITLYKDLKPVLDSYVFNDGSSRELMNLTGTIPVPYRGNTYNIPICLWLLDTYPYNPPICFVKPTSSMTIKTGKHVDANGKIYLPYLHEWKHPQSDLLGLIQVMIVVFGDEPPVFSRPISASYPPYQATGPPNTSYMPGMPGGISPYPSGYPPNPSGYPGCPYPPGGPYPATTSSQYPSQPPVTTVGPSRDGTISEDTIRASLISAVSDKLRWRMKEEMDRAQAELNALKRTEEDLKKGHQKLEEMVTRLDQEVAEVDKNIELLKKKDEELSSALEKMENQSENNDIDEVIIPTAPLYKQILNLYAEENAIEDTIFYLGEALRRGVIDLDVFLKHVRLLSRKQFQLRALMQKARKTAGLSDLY

SMILES strings stand for the structures. Values joined by “and” are separate entries in the source; they are usually repeats but may differ in a detail not shown here. Equal values may be shown once. Results filed as inconclusive are left out. Active and inactive are the calls of the source. Unless noted, calls come from the whole dose curve; as a rule, active = well fitted curve in the direction sought with a large enough effect in the repeat runs; inconclusive = weak or mixed curves; inactive = no such curve, though single readings can be large; an effect the other way counts as inactive or inconclusive.

Chain of Cytochrome P450 2C9 (Homo sapiens) (P11712 whole entry, looked up): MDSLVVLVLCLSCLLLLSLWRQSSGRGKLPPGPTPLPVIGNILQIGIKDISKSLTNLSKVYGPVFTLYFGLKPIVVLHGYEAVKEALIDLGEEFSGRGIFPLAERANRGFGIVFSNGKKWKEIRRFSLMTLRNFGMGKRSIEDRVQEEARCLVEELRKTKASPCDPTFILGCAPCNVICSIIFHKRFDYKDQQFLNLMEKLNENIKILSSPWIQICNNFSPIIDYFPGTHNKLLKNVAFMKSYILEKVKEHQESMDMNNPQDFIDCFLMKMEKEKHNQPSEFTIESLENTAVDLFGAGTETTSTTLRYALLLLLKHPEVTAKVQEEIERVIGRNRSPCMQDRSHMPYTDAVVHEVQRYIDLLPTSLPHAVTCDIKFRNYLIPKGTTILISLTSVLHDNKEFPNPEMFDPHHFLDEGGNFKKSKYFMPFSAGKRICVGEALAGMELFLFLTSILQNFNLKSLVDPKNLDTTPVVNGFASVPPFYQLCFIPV
Chain of Cytochrome P450 2D6 (Homo sapiens) (P10635 whole entry, looked up): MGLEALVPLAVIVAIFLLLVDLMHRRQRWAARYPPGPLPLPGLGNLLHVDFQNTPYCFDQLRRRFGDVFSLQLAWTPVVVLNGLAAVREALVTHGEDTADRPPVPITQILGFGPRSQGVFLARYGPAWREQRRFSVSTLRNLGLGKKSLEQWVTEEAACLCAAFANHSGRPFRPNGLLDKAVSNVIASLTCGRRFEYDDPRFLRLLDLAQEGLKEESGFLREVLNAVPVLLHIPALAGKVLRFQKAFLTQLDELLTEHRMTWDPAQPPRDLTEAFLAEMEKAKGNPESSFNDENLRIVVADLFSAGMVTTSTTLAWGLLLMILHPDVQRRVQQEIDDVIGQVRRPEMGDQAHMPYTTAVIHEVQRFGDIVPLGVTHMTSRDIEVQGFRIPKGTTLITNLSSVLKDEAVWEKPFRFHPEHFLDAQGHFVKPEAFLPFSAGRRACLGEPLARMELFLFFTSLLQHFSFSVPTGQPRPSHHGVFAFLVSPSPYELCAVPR
Chain of Phospholipid hydroperoxide glutathione peroxidase GPX4 (Homo sapiens) (P36969 whole entry, looked up): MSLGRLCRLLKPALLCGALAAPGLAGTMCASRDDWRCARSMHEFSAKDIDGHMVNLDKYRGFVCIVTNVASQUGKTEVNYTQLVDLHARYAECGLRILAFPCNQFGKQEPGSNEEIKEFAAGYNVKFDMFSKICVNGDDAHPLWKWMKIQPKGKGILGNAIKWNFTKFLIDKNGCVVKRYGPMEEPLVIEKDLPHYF
Chain of N-terminal Xaa-Pro-Lys N-methyltransferase 1 (Homo sapiens) (Q9BV86 whole entry, looked up): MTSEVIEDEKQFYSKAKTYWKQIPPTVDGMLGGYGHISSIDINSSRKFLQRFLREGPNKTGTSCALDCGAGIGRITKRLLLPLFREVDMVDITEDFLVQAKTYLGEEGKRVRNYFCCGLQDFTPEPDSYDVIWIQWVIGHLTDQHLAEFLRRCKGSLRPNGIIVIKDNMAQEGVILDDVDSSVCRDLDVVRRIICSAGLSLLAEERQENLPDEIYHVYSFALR
Chain of Cytochrome P450 3A4 (Homo sapiens) (P08684 whole entry, looked up): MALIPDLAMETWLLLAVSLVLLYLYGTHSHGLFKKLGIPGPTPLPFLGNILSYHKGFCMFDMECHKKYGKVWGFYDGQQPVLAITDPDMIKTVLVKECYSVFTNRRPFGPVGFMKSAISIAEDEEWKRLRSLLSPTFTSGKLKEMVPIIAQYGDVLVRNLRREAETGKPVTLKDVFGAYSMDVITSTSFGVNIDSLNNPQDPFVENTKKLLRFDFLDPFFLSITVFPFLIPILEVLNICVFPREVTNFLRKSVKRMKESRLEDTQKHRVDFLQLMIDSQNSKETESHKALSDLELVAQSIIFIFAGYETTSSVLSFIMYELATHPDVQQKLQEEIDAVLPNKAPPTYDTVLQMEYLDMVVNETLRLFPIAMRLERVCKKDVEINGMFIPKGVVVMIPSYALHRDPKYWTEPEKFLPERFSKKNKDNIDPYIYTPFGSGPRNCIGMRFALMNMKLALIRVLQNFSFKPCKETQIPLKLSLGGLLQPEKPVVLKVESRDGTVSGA

`Cc1ccc(C2=CC(c3ccccc3F)n3c(nc4ccccc43)N2)cc1C` (stereo not drawn): the Potency is 10.7 µM (active) in experiment [1] and 6.01 µM (active) in experiment [2].
The corresponding values for `COc1ccc(Br)c2c1-c1nc(NC(=O)c3ccccc3SC)sc1C2` are “inactive” and “inactive”.
The corresponding values for `COc1ccc(NC(=O)Cn2ccn(-c3ccc(C)c(C)c3)c(=O)c2=O)cc1Cl` are “inactive” and “inactive”.
Regarding `CC1(C#N)CCN(c2c(C(=O)N3CCN(C(=O)C4CC4)CC3)cnc3c(F)cc(F)cc23)CC1`, the Potency result in experiment [1] was “inactive”. The Potency in experiment [2] was 12 µM (active).
As for `Cc1ccnc(NC(c2cccc(O)c2)c2ccc3ccc(C)nc3c2O)c1` (stereo not drawn), the Potency in [1] is 13.5 µM (active); in [2] it was 9.52 µM (active).
Take `COc1ccc(NC(=O)C2=C(C)Nc3nc(SCc4ccccc4C)nn3C2c2cc(OC)c(O)c(OC)c2)cc1` (stereo not drawn): the Potency result in experiment [1] and in experiment [2] was “inactive” throughout.
Regarding `Oc1c(C(c2ccccc2)N2CCN(c3cccc(Cl)c3)CC2)sc2nc(-c3ccco3)nn12` (stereo not drawn), the Potency in experiment [1] is 13.5 µM (active); in experiment [2] it was 5.35 µM (active); in experiment [3], 47.8 µM (active). Further, the Potency entry in [4] and in [5] was “inactive” in each case. In addition, the outcome in experiment [6] was “inactive [at 12.7 µM]”.
For `Cc1cc(-c2nc(CN3CCC(C(=O)NCCCN4C[C@H](C)C[C@H](C)C4)CC3)co2)ccc1F`, the Potency in experiment [1] is 0.952 µM (active). In addition, the Potency result in experiment [2] and in [7] was “inactive” in each case.
`Cc1ccnc(NC(c2cc(C)ccc2O)c2ccc3cccnc3c2O)c1` (stereo not drawn): the Potency in experiment [8] was 28.2 µM (active); in [2], 23.9 µM (active). Further, in experiment [1], the Potency entry was “inactive”.
With `COc1ccc(OCC(=O)Nc2cc(-c3nc4ccccc4s3)ccc2C)cc1`, the Potency in experiment [2] is 0.379 µM (active).
On the same count and under the same terms, in the case of `COC(=O)Cc1cccc(NC(=O)C2=C(C)NC(Nc3nc4ccccc4o3)=NC2c2ccccc2Cl)c1` (stereo not drawn) it was 9.52 µM (active).
In the case of `Cc1cc(OCCCSc2nc(-c3ccc(C(C)(C)C)cc3)nc3cc(=O)[nH]n23)ccc1Cl`, the Potency result in experiment [1], in experiment [4], in experiment [5] and in [9] was “inactive” in each case. Also, the results for the Potency in experiment [2] and in experiment [3] were 15.1 µM (active) and 67.5 µM (active), respectively. Also, in experiment [6], the outcome was “inactive [at 12.7 µM]”.
On to `O=C(CSc1nc(-c2ccc(F)cc2)nc2c1Cc1ccccc1O2)Nc1cccc(C(=O)O)c1`, for which the Potency result in experiment [1], in experiment [4], in [5], in experiment [6] and in experiment [11] was “inactive” in each case. Besides, the Potency was 6.02 µM (active) in [10]; 6.01 µM (active) and 151 nM (active) in experiment [3].
Regarding `CC(=O)c1ccc(NC(=O)Cn2cc(S(=O)(=O)Cc3ccccc3Cl)c3ccccc32)cc1`, in [2], the Potency was 1.69 µM (active).
On to `CN(CCCCCCCCCCN(C)C(=O)Oc1cccc([N+](C)(C)C)c1)C(=O)Oc1cccc([N+](C)(C)C)c1`, for which the Potency entry in [1], in experiment [2], in [7] and in experiment [12] was “inactive” throughout.
For `CCOC(=O)c1c(NC(=O)c2ccc(S(=O)(=O)N(C)C3CCCCC3)cc2)sc2c1CCN(C(C)C)C2`, the Potency in [1] is 9.52 µM (active); in experiment [2] it was 5.35 µM (active); in experiment [4] it was 89.1 µM (active); in experiment [6], 4.26 µM (active); in experiment [9], 20 µM (active). Besides, the Potency entry in experiment [3] and in experiment [5] was “inactive” each time.
For the molecule `Oc1ccc(C2(c3ccccc3F)CCC(F)(F)CC2)cc1`, the Potency is 12 µM (active) in [13] and 2.13 µM (active) in [2].
`CN[C@@H](C)C(=O)N[C@H](C(=O)N1CCC[C@H]1c1nc(C(=O)c2ccc(F)cc2)cs1)C1CCCCC1`: the Potency result in experiment [1], in experiment [2], in [7] and in experiment [12] was “inactive” in each case. For the same molecule, the Z-AUC in experiment [14] was -0.196 (inactive); in experiment [14] (measured here: PEO1 parental Z-AUC), -0.329; in experiment [14] (measured here: PEO4 Z-AUC) it was -0.73.
As to `COc1ccc(OC)c(/C=C(\C#N)c2nc3ccccc3c(=O)[nH]2)c1`, the Potency result in [15] and in [1] was “inactive” in each case. For the same molecule, in experiment [2], the Potency is 1.51 µM (active).
On to `CC1(C)C(/C=C/C=C/C=C/C=C2/N(CCCCS(=O)(=O)O)c3ccc4ccccc4c3C2(C)C)=[N+](CCCCS(=O)(=O)[O-])c2ccc3ccccc3c21`, for which the Potency is 26.8 µM (active) in [1] and 13.5 µM (active) in [2]. Further, in experiment [7], the Potency result was “inactive”.
Consider `COc1ccccc1NC(=O)CSc1oc(-c2cccs2)nc1S(=O)(=O)c1ccc(Br)cc1`, for which the Potency in experiment [2] was 0.425 µM (active).

The values are drawn from PubChem BioAssay (NCATS).
